{
  "source": "PubChem BioAssay (Tox21)",
  "note": "Results filed as inconclusive are left out. A number with no mark means an inactive call. Calls come from the whole dose curve; as a rule, active = well fitted inhibition curve with a large enough effect in the signal ratio in the repeat runs (not every such curve was filed as active); inconclusive = weak or mixed curves, or effect the other way; inactive = no such curve, though single readings can be large or run the other way; the % refers to the signal ratio. % is set by controls: 0 for no effect and ±100 for the full control effect.",
  "data": [
    {"biological_target": "Bile acid receptor (Homo sapiens) (UniProt Q96RI1)", "sequence (Q96RI1 whole entry, looked up)": "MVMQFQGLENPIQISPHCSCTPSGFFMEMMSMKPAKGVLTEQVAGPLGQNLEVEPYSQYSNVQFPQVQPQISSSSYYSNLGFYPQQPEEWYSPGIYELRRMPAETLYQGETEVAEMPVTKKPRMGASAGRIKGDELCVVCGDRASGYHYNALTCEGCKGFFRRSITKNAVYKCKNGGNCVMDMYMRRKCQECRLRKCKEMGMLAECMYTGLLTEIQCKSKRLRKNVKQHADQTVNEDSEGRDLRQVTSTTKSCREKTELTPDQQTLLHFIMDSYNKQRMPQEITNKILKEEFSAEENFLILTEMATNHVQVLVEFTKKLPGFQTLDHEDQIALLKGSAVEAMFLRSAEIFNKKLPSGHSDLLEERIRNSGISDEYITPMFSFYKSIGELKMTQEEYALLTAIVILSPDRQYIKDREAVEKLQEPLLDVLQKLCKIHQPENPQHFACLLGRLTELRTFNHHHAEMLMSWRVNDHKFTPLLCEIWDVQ", "assay": "qHTS assay to identify small molecule antagonists of the farnesoid-X-receptor (FXR) signaling pathway (AID 743217)", "details": "HEK293T FXR-UAS-bla, beta-lactamase ratio, CDCA-stimulated, 16 h; series mostly up to 62.6 µM; activity change, negative = inhibition: at the top concentration", "text": "U.S. Tox21 Program National Center for Advancing Translational Sciences [NCATS] NIH Chemical Genomics Center [NCGC] U.S. Environmental Protection Agency [EPA] National Institutes of Environmental Health Sciences [NIEHS] National Toxicology Program [NTP] U.S. Food and Drug Administration [FDA] Tox21 Assay Overview: The farnesoid-X-receptor (FXR), a nuclear hormone receptor, is highly expressed in liver, intestine, kidney and adrenal cortex. Natural ligands of FXR are the bile acids (Cholic acid, Chenodeoxy cholic acid etc). FXR is an important regulator of diverse metabolic pathways, including the bile acid homeostasis, lipid and glucose metabolisms. FXR regulates the expression of target genes by binding either as a monomer or as a heterodimer with the retinoid X receptor (RXR). Numerous studies have reported that FXR exerts protective function during cholestasis, diabetes, liver regeneration, and cancer. To identify compounds that inhibit FXR signaling, GeneBLAzer FXR-UAS-bla HEK 293T cell line (Invitrogen, Carlsbad, CA) containing a beta-lactamase reporter gene under the control of a UAS response element was used to screen the Tox21 10K compound library.\nTox21 Assay Protocol Summary: FXR-bla cells were dispensed at 5000 cells/5uL/well in 1536-well black wall/clear bottom plates using a Multidrop Combi (Thermo Fisher Scientific, Waltham, MA) dispenser. After the assay plates were incubated at 37C and 5% CO2 for 5 h, 23 nL of compounds dissolved in DMSO, positive controls or DMSO only was transferred to the assay plate by a Pintool station (Kalypsys, San Diego, CA), followed by addition of 1 uL Chenodeoxycholic acid (50 uM, final concentration in the wells). The assay plates were incubated at 37C for 16 h. After 1 uL of LiveBLAzerTM B/G FRET substrate was added using a Bioraptr Flying Reagent Dispenser (FRD) workstation (Beckman Coulter, Indianapolis, IN), the plates were incubated at room temperature for 2 h, and fluorescence intensity was measured by an Envision plate reader (PerkinElmer, Shelton, CT).", "values": [
      {"smiles": "CCCCCCCCCCCBr", "activity change, negative = inhibition": "1.34%"},
      {"smiles": "O=C(O)COc1ccc2ccccc2c1", "activity change, negative = inhibition": "3.28%"},
      {"smiles": "O=C(O)Cc1c(Cl)ccc(Cl)c1Cl", "activity change, negative = inhibition": "2.18%"},
      {"smiles": "CCCC[O][Al]([O]CCCC)[O]CCCC", "activity change, negative = inhibition": "0.631%"},
      {"smiles": "C/C=C/C(=O)CCCC", "activity change, negative = inhibition": "0.471%"},
      {"smiles": "CCCCCCC(=O)c1ccccc1", "activity change, negative = inhibition": "-4.61%"},
      {"smiles": "CCCCCCCCCCCCCCBr", "activity change, negative = inhibition": "-5.37% [at 81.1 µM]"},
      {"smiles": "Cc1cc(=O)oc2cc(O[C@@H]3SC[C@@H](O)[C@H](O)[C@H]3O)ccc12", "activity change, negative = inhibition": "4.02%"},
      {"smiles": "C[Si](C)(C)O[Si](O)(O)O", "activity change, negative = inhibition": "6.33%"},
      {"smiles": "NS(=O)(=O)c1cc2c(cc1C(F)(F)F)NCNS2(=O)=O", "activity change, negative = inhibition": "-16.6%"},
      {"smiles": "COc1cc(OC)cc(OC)c1", "activity change, negative = inhibition": "1.22%"},
      {"smiles": "O=C(O)CCC(=O)Nc1ccc(S(=O)(=O)Nc2nccs2)cc1", "activity change, negative = inhibition": "-4.57%"},
      {"smiles": "CCCCC(O)/C=C(C)/C=C/C=C/C(=O)N1CCCC1=O", "note": "(stereo not given)", "activity change, negative = inhibition": "0.353%"},
      {"smiles": "CCOC(=O)COc1ccc2c(C)c(CCN(CC)CC)c(=O)oc2c1Cl", "activity change, negative = inhibition": "-0.601%"},
      {"smiles": "CCCC(C)C(O)CC", "note": "(stereo not given)", "activity change, negative = inhibition": "2.68%"},
      {"smiles": "CC(=O)c1ccc(O)c(C(N)=O)c1", "activity change, negative = inhibition": "3.78%"},
      {"smiles": "NNC(=O)CCCCC(=O)NN", "activity change, negative = inhibition": "0.346%"},
      {"smiles": "CC[C@@]1(c2ccccc2)NC(=O)N(C)C1=O", "activity change, negative = inhibition": "2.87%"},
      {"smiles": "CC(=O)Nc1ccc(S(=O)(=O)Nc2cc(C)on2)cc1", "activity change, negative = inhibition": "1.76%"},
      {"smiles": "O=C1CC2(CCCC2)CC(=O)N1CCNCC1COc2ccccc2O1", "note": "(stereo not given)", "activity change, negative = inhibition": "-4.36%"},
      {"smiles": "CC(=O)SCC(CC(=O)c1ccc(C)cc1)C(=O)O", "note": "(stereo not given)", "activity change, negative = inhibition": "2.78%"},
      {"smiles": "CCN(CC)CC(=O)Oc1ccc(NC(C)=O)cc1", "activity change, negative = inhibition": "0.605%"},
      {"smiles": "C=CCOC(=O)CCCCCCCC", "activity change, negative = inhibition": "0.55% [at 81.1 µM]"},
      {"smiles": "CCC(C)c1nccnc1OC", "note": "(stereo not given)", "activity change, negative = inhibition": "-6.22%"},
      {"smiles": "CCN(CC)CC", "activity change, negative = inhibition": "2.23% [at 81.1 µM]"},
      {"smiles": "CCNC(=O)C(C)OC(=O)Nc1ccccc1", "note": "(stereo not given)", "activity change, negative = inhibition": "-0.539%"},
      {"smiles": "O=C(O)/C=C(\\CC(=O)O)C(=O)O", "activity change, negative = inhibition": "6.82%"},
      {"smiles": "C[C@@H]1CC[C@@]2(OC1)O[C@H]1C[C@H]3[C@@H]4CC[C@H]5C[C@@H](O)CC[C@]5(C)[C@H]4CC(=O)[C@]3(C)[C@H]1[C@@H]2C", "activity change, negative = inhibition": "10.4% [at 5.95 µM]"},
      {"smiles": "CC(C)C(=O)Nc1cccc(C2CN3CCSC3=N2)c1", "note": "(stereo not given)", "activity change, negative = inhibition": "-10.1%"},
      {"smiles": "CCCc1ncc(C(=O)O)s1", "activity change, negative = inhibition": "-1.71%"},
      {"smiles": "CC(C)(C)C(=O)CC(=O)C(C)(C)C", "activity change, negative = inhibition": "1.01% [at 81.1 µM]"},
      {"smiles": "NCC1CCC(C(=O)Oc2ccc(CCC(=O)O)cc2)CC1", "note": "(stereo not given)", "activity change, negative = inhibition": "-4.5%"},
      {"smiles": "COC(=O)c1cc(Cl)c(NC(C)=O)cc1OC", "activity change, negative = inhibition": "0.755%"},
      {"smiles": "CCCCc1ccc(Cl)cc1", "activity change, negative = inhibition": "0.587%"},
      {"smiles": "C/C(=N\\O)c1ccc(OCC(=O)N2CCCCC2)cc1", "activity change, negative = inhibition": "2.12%"},
      {"smiles": "CCCCC(CC)COC(=O)CC#N", "note": "(stereo not given)", "activity change, negative = inhibition": "-8.71%"},
      {"smiles": "CC1(C)CC(N)CC(C)(C)N1", "activity change, negative = inhibition": "0.491%"},
      {"smiles": "C[C@H]1COc2c(C3(N)CC3)c(F)cc3c(=O)c(C(=O)O)cn1c23", "activity change, negative = inhibition": "1.3%"},
      {"smiles": "COc1cc(C(=O)NC2CCCNC2)cc(OC)c1OC", "note": "(stereo not given)", "activity change, negative = inhibition": "0.978%"},
      {"smiles": "Cc1ccc2cccnc2c1", "activity change, negative = inhibition": "1.56%"}
    ]}
  ]
}
